# DT40 TDP1 no CPT – qHTS for Inhibitors of human tyrosyl-DNA phosphodiesterase 1 (TDP1): qHTS in cells in absence of CPT; DT40 Tdp1-/- hTDP1 cells, no CPT, ATP luminescence, 48 h; Potency, µM (titrated, usually from 46.2 µM), for inactives: at the highest dose activity change, negative = growth inhibition, usual class: inhibitors; actives 15% (n = 420,000); AID 686978, 2013; also: potency is read from the fitted curve at half-maximal effect; nearly all actives have a fitted effect of over 55% in size
#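 DT40 Tdp1-/-;hTDP1 cells, no CPT (DMSO vehicle only), 400 cells/well; compounds pin-transferred; ≥48 hr, 37 °C; CellTiter-Glo 30 min RT dark, luminescence read.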
# TDP1 cell CPT – DT40-hTDP1 cell growth loss with CPT; AID 686979; actives 12% (n = 420,000); chicken DT40 Tdp1-/-;hTDP1 cells + 20 nM CPT, ATP luminescence, 48 h; Potency, µM (doses to about 46.2 µM), inactives show at the highest dose activity change, negative = growth inhibition, most hits filed as inhibitors; also: potency is read from the fitted curve at half-maximal effect; nearly all actives have a fitted effect of over 55% in size
#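 Chicken DT40 Tdp1-/- cells complemented with human TDP1, 400 cells/well, exposed to compounds plus 20 nM camptothecin for at least 48 h at 37 C; viability read as ATP content by CellTiter-Glo luminescence.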
# IL1B secr inh – inflammasome signaling inhibition, IL-1 beta readout | THP-1 LPS/ATP IL-1B secretion, AlphaLISA, 16 h; hits give low values | activity change, % at 57.5 µM | actives 4.7% (n = 360,000) | AID 743279; in the data active = activity change below about -50%; inconclusive = mostly about -30% to -49%
#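 Secreted IL-1B measured by AlphaLISA bead assay after 16 h compound exposure of THP-1 cells; compounds (final up to 57.5 uM) added 1 h before LPS (250 ng/mL) and ATP (1.25 mM) stimulation; lower signal means less secretion.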
# HT1080 IDH1KD tx – toxicity to HT-1080 IDH1 knockdown cells (counter line); actives 2% (n = 360,000); HT-1080 IDH1 knockdown viability, ATP luminescence, 48 h; Potency, µM (series often up to 46.1 µM), inactives show top-dose activity, negative = toxicity, hits mostly cytotoxic;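 also: potency is read from the fitted curve at half-maximal effect; 0% = DMSO wells and -100% = cell-free medium wells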
#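 Using the IDH1-knockdown HT-1080 line run in the same batch and compound series as the NT line, viability after 48 h at 37 °C was determined by CellTiter-Glo luminescence and expressed as % activity.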
# HT1080-NT tox – kills 2HG-producing HT-1080-NT fibrosarcoma cells; actives 1.6% (n = 360,000); HT-1080-NT fibrosarcoma viability, CellTiter-Glo ATP luminescence, 48 h; Potency, µM (highest dose often 46.1 µM), for inactives: at the highest dose activity, negative = less viability, actives largely listed as cytotoxic;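 also: NT is the 2HG producing partner of a matched IDH1 knockdown line; potency is read from the fitted curve at half-maximal effect; 0% = DMSO-treated cells and -100% = media-only wells without cells; nearly all actives have a fitted effect of over 55% in size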
#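 HT-1080-NT; 750 cells/well; 5% FBS RPMI; 48 h compound, 37 degrees C; CellTiter-Glo luminescence; curve fitting and curve-class assignment.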
# The depositor's hits bear a star; ? = inconclusive; . = not tested or not shown; ! = not active in a repeat; [ ] = remark or other dose. Most compounds without a hit are left out; they make up all but 19% or so of the library. Unless noted, calls follow the shape of the dose curve; as a rule, active = well fitted curve in the direction sought with a large enough effect; inconclusive = small, poorly fitted or top-dose-only effect, or another doubt; inactive = no such curve, though single readings can be large; an effect the other way counts as inactive or inconclusive. Unless noted, % is scaled to controls: 0 for no effect and ±100 for the full control effect.
SMILES,DT40 TDP1 no CPT,TDP1 cell CPT,IL1B secr inh,HT1080 IDH1KD tx,HT1080-NT tox
Cc1ccc(C(=O)Nc2ccc3c(c2)CCC3)cc1,-5.7%,-14.6%,?,-5.1%,-11.4%
O=C(CSc1cc(Cl)ccc1Cl)Nc1ccc(N2CCOCC2)cc1,?,?,-0.8,-0.2%,0.7%
CCCCCCSc1cccc(-c2nc3ccc(C)cn3c2NCc2ccccc2)c1,20.6µM*,23.1µM*,-60.5*,-2.7%,?
O=C(CCC1N=C2c3ccccc3N=C(SCC(=O)NCC3CCCO3)N2C1=O)NCc1ccc(F)cc1 (configuration not stated),-28.7%,-8.0%,-8.3,-5.3%,0.1%
CCOc1ccccc1NC(=O)C(c1ccccc1)N1CCN(CC(=O)N2CCOCC2)CC1 (configuration not stated),-16.4%,23.1µM*,14.1,4.3%,9.2%[9.24 µM]
COc1ccc(-c2nc(SCC(=O)NCCCc3ccccc3)n[nH]2)cc1,20.6µM*,16.4µM*,.,.,.
FC(F)(F)c1cc(-c2ccccc2)nc(-n2cc(Cl)cn2)n1,?,?,?,13.7%,25.2%
O=C(COC(=O)Cc1ccc(F)cc1)NCCc1ccccc1,2.0%,10.9%,-5.5,-0.7%,-3.5%
CCC1(CC)NC(=O)N(CC(=O)OC(C)C(=O)Nc2ccccc2OC)C1=O (configuration not stated),-1.8%,-8.8%,3.4,-1.1%,-1.9%
CCc1noc(C)c1C(=O)Nc1ccccc1C(C)(C)C,12.0%,10.1%,8.4,8.7%,6.7%
O=c1c2ccccc2sn1-c1ccc(Cl)cc1Cl,2.91µM*,6.51µM*,-105.5*,?,-21.0%
COCCNC(=O)C1CCCN(C(=O)Cc2ccc(F)cc2)CC1 (configuration not stated),20.0%,-2.1%,10.3,26.0%,?
COc1ccc2c(c1)c1c(c(=O)n(-c3ccc(C)cc3)c(=O)n1CC(=O)NCC1CCCO1)n2C (configuration not stated),?,-15.3%,36.7,13.5%,13.2%
CCCc1ccc(OCc2ccc(C(=O)N3CCCC3)o2)cc1,20.6µM*,?,19.1,-28.5%,?
CC(=O)c1cccc(NC(=O)c2ccc3c(c2)c(C)c(C)n3Cc2ccc(Cl)cc2)c1,9.2µM*,14.6µM*,.,.,.
Cc1ccccc1C(=O)Nc1ccc(S(=O)(=O)N2CCCC2)cc1,?,-21.7%,-0.3,-6.7%,-6.7%
CCO[C@H]1OC(C(=O)O)=C[C@@H](c2ccccc2)[C@@H]1CCCO,0.6%,-15.7%,21.1,-1.0%,12.2%
Cc1ccc(NC(=O)CSCC(=O)N(C)Cc2c(F)cccc2Cl)cc1,25.9µM*,18.4µM*,-12.9,-15.3%,-3.3%
CC1(C)COC(/C=C/c2ccc([N+](=O)[O-])cc2)=N1,16.4µM*,?,-102.2*,23.1µM*,?
COCCCC/C(=N\OCCN)c1ccc(C(F)(F)F)cc1,20.6µM*,13µM*!,-50.6*!,18.4µM*!,?
COc1ccc(C(=O)CSc2n[nH]c(-c3ccncc3)n2)cc1[N+](=O)[O-],-16.4%,-4.0%,17.5,-1.7%,3.2%
COc1ccc(CCNc2ccc(S(=O)(=O)N3CCCC3)cc2[N+](=O)[O-])cc1,?,14.6µM*,-22.2,-18.4%,-20.6%
CCCCOc1ncnc2c1[nH]c1ccccc12,7.31µM*,10.3µM*,0.6,14.6µM*,-17.5%
Cc1cc(C)n(CCCN2C(=O)c3cccc4cccc(c34)C2=O)n1,?,10.5%,-29.1,-4.8%,-3.1%
CCOC(=O)c1c(NC(=O)c2ccco2)sc2c1CCCCC2,29.1µM*,29.1µM*,3.6,4.3%,2.5%
SMILES,DT40 TDP1 no CPT,TDP1 cell CPT,IL1B secr inh,HT1080 IDH1KD tx,HT1080-NT tox
C=CC[C@@H](CC(=O)N[C@@H](CO)Cc1ccccc1)C(=O)N[C@H](COC(=O)[C@@H](CC=C)CC(=O)OC(C)(C)C)Cc1c[nH]c2ccccc12,3.66µM*,16.4µM*,?,?,?
CC(C)CC(=O)N1CCN(Cc2ccc(C(F)(F)F)cc2)CC1,?,?,-5.6,-7.9%,9.9%
CC(OC(=O)c1ccc(O)cc1)C(=O)Nc1cc(C(F)(F)F)ccc1Cl (configuration not stated),?,?,31.6,?,?
COCCCNC(=O)CCc1c(C)nc2c(c(C)nn2-c2ccc(C)cc2)c1C,-28.4%,?,26.7,8.3%,10.2%
CCOc1ccccc1CNCCCSc1nnnn1C,-15.4%,-1.0%,.,.,.
Cc1csc2nc(O)c(C(=O)NC3CCCCCC3)c(=O)n12,5.17µM*,?,16.5,-21.6%,-25.9%
Cc1cccc(NC(c2nnc(-c3ccccc3)o2)c2ccc(F)cc2Cl)c1C (configuration not stated),2.4%,2.5%,.,.,.
COc1ccc(/C=C2/SC(=S)N(CCCC(=O)Nc3cccc(O)c3)C2=O)cc1,?,?,-78.9*,?,?
CC(C)c1nc2c(s1)CCc1onc(-c3cccc([N+](=O)[O-])c3)c1-2,23.1µM*,?,26.1,11.2%,13.8%
COc1cc(/C=C(\NC(C)=O)C(=O)Nc2cccc(O)c2)ccc1OC(C)=O,0.5%,25.4%,23.6,19.7%,22.1%
CCOC(=O)C1=C(C)NC(=O)NC1c1ccc(N(CC)CC)cc1 (configuration not stated),?,?,-14.6,2.6%,1.7%
C=CCc1cc(C=O)cc(OCC)c1O,-7.3%,9.7%,-5.3,-0.2%,3.7%
CC(OC(=O)/C=C/c1ccccc1Cl)C(=O)NC1CCCCC1C (configuration not stated),2.0%,-23.0%,-7.3,-28.3%,-7.3%
CCc1c(C)nc(Nc2nc(C)c3ccc(OC)cc3n2)[nH]c1=O,16.4µM*,?,-76.3*,-0.3%,7.1%
Cc1ccc(N2C(=O)CSC23C(=O)Nc2ccccc23)cc1 (configuration not stated),-13.9%,-4.0%,0.0,6.8%,9.8%
CC(=O)N1c2ccc(S(=O)(=O)NCC3CCC(C(=O)NC4CCC(C)CC4)CC3)cc2CC1C (configuration not stated),-24.0%,?,31.1,-12.4%,-27.8%
CC1CCCCN1CCCOC(=O)c1ccccc1 (configuration not stated),3.3%,-5.9%,.,.,.
CN(C)CC(C)(C)CNC(=O)c1cnn(-c2nccc(-c3ccc4c(c3)OCO4)n2)c1-c1ccco1,?,-19.9%[9.04 µM],.,.,.
Cc1cccc(-c2nc(CN3CCCC(C(=O)NCCc4ccc(Cl)cc4)C3)c(C)o2)c1 (configuration not stated),8.2µM*,16.4µM*,.,.,.
COc1cccc(Cc2nc3ccccc3nc2SCC(=O)N2CCN(c3ccccc3)CC2)c1,23.1µM*,?,.,.,.
O=S(=O)(N1CCOCC1)N1CCN(c2ccc(F)cc2)CC1,3.7%,-23.9%,16.9,9.1%,-6.3%
CCOC(=O)Nc1ccc2c(c1)C(=NNC(N)=S)c1ccccc1-2,3.26µM*,6.51µM*,-95.9*,?,?
CCCCCOc1ccc(CSCCNC(=S)Nc2ccccc2)cc1,-27.7%,-14.2%,16.2,2.0%,11.2%
Cc1cc(C)c(S(=O)(=O)NCCS(=O)(=O)N2CCN(c3ccccc3)CC2)c(C)c1,18.4µM*,23.1µM*,.,.,.
Cc1ccn(CC(=O)N2CCCC(N3CCN(c4ccccc4F)CC3)C2)n1 (configuration not stated),11.0%,-10.5%,12.5,11.5%,14.9%
CS(=O)(=O)Cc1ccc(C(=O)NC2CCSc3ccccc32)cc1 (configuration not stated),1.9%,5.1%,0.1,4.3%,13.7%
COc1cc(NC(=O)c2ccc3c(c2)S(=O)(=O)N=C2CCCCCN23)cc(OC)c1,?,?,-1.7,-10.3%,-0.4%
O=C(CSc1n[nH]c(-c2ccccn2)n1)Nc1ccccc1,?,23.1µM*,177.9,20.6µM*,?

# Source: PubChem BioAssay
